VP16 counter – inhibits Gal4-VP16 luciferase reporter, ROR gamma counter-screen | Drosophila S2 Gal4-VP16 UAS-luciferase, luminescence, 20 h | actives 3.5% (n = 310,000) | Potency, µM (top dose mostly 53.6 µM), without a hit: at the highest dose activity, negative = inhibition, most hits filed as inhibitors | AID 2546;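 also: Gal4-VP16 expression switched on by copper sulfate through the metallothionein promoter; potency is read from the fitted curve at half-maximal effect; % is scaled to controls: 0 for no effect and ±100 for the full control effect; nearly all actives have a fitted effect of over 50% in size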
uPA generation – blocks generation of uPA at the cell surface; cell surface uPA generation assay, qHTS; actives 0.31% (n = 330,000); Potency, µM (doses to about 38.3 µM), inactives show top-dose activity change, negative = inhibition, hits mostly inhibitors; AID 540303; active = well fitted inhibition curve with a large enough effect; inconclusive = small, poorly fitted or top-dose-only effect; inactive = no such curve, though single readings can be large or run the other way; tested in mouse RAW 264.7 cells; also: potency is read from the fitted curve at half-maximal effect; % is scaled to controls: 0 for no effect and ±100 for the full control effect; nearly all actives have a fitted effect of over 55% in size
TRPV1 PAM – enhances activation of the human vanilloid receptor TRPV1; actives 0.02% (n = 320,000); Q8NER1; TRPV1-expressing cells, Fluo-8 calcium influx, capsaicin EC20 potentiation; potentiation, % at 8.33 µM; AID 540277; in the data active = potentiation above about 80%; inconclusive = between about 30% and that limit; also: 0% is about no effect
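Fluo-8 calcium influx in TRPV1-expressing cells, kinetic read (ex 480/em 520 nm). Compound added and read 3 min for agonist activity, followed by capsaicin at EC20 final and 2 min further read for enhancement.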
TRPV1 ag – activates the human vanilloid receptor TRPV1; Q8NER1; TRPV1-expressing cells, Fluo-8 calcium influx, agonist mode; activation, % at 8.33 µM; actives 0.19% (n = 320,000); AID 540275; in the data active = activation above about 80%; inconclusive = between about 30% and that limit; also: 0% is about no effect
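Cells expressing TRPV1 were dye-loaded with Fluo-8 and read kinetically: 10 s baseline, 3 min after compound (agonist portion), then 2 min after EC20 capsaicin (allosteric enhancer portion). Calcium-bound dye fluorescence at 480/520 nm.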
RORgamma inh – blocks mouse ROR gamma transcriptional activity; P51450; Drosophila S2 Gal4-RORgamma UAS-luciferase reporter, 20 h; Potency, µM (series often up to 53.6 µM), inactives show at the highest dose activity change, negative = inhibition, hits mostly inhibitors; actives 5.4% (n = 310,000); AID 2551; also: potency is read from the fitted curve at half-maximal effect; % is scaled to controls: 0 for no effect and ±100 for the full control effect; nearly all actives have a fitted effect of over 60% in size
Target sequence (P51450 whole entry, looked up, the tested form may be a part): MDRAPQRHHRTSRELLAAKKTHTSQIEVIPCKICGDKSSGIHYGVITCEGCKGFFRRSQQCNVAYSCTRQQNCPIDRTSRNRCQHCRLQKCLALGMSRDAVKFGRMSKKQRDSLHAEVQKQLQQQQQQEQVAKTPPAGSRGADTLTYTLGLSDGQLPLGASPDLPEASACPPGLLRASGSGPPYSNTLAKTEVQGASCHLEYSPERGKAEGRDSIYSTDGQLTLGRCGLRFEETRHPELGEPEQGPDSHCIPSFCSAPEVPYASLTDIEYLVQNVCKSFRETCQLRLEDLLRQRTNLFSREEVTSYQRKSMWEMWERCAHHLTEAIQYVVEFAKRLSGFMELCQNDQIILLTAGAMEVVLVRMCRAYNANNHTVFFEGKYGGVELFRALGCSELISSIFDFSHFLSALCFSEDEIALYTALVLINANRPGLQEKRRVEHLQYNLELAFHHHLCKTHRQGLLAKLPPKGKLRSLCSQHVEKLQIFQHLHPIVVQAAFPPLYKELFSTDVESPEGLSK
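Using a luciferase readout, inhibitors were identified by reduced reporter activity in Drosophila cells coexpressing a copper-inducible Gal4–ROR gamma fusion and UAS-driven Photinus luciferase, incubated 20 hr after 700 uM copper sulfate.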
Active calls of the source: *; i = inactive; ? = inconclusive; / = no result shown; [ ] = another dose, or the depositor's remark. This is a sample that favours compounds with a hit; in the whole collection about 5.8% have one here. Unless noted, calls follow the shape of the dose curve; as a rule, active = well fitted curve in the direction sought with a large enough effect; inconclusive = small, poorly fitted or top-dose-only effect, or another doubt; inactive = no such curve, though single readings can be large; an effect the other way counts as inactive or inconclusive.

SMILES	VP16 counter	uPA generation	TRPV1 PAM	TRPV1 ag	RORgamma inh
O=C(/C=C/c1ccco1)NC(=S)Nc1cccc(C(=O)O)c1	-5%	-2%	-1	0	-6%
C=CCn1c(-c2ccoc2C)n[nH]c1=S	?	/	10	0	?
N#Cc1cc2c([nH]c1=S)CCCCCC2	16µM*	3%	-2	-2	7.1µM*
CCc1ccc(/C=C2/SC(N3CCOCC3)=NC2=O)cc1	9%	-3%	-2	85*	14%
COc1cc(OC)c(OC)cc1/C=N/NC(=S)NCC1CCCO1 (stereo unspecified)	14µM*	/	13	-1	6.3µM*
Cc1cccc(/C=C2/S/C(=N/N=C3\CC4CCC3(C)C4(C)C)NC2=O)c1 (stereo unspecified)	?	5%	-11	?	8.9µM*
CCOc1ccc(CC(=O)N2N=C(C)CC2(O)C(F)(F)F)cc1 (stereo unspecified)	5µM*	6%	-9	2	1.6µM*
CCCc1cc(NC(=O)COC(=O)c2nccnc2N)n(-c2ccccc2)n1	/	-18%	14	1	/
COc1cccc(NC(=S)NC(=O)/C=C/c2ccco2)c1	?	-9%	-4	13	11µM*
COCCNc1nc(SC)nc2sc3c(c12)CCN(C)C3	-2%	7%	2	-2	5%
S=C1NCN(Cc2ccco2)CN1	-9%	8%	?	1	-12%
CCCCS(=O)(=O)/C=C\C=C/S(=O)(=O)CCCC	0.89µM*	2%	?	19	0.71µM*
N[C@@H](CSS(=O)(=O)O)C(=O)O	-1%	/	/	/	-7%
Cc1ccccc1-n1c(-c2ccc3ccccc3n2)n[nH]c1=S	5µM*	11%	8	0	0.32µM*
NC(=S)N/N=C/c1ccccc1OC(=O)/C=C/c1ccccc1	3.5µM*	?	-8	-2	3.5µM*
CCCn1c(=S)[nH]c2cc(C(=O)N3CCN(C(=O)OCC)CC3)ccc2c1=O	0%	-1%	22	-1	-44%
O=c1n(Cc2cc3c(cc2Cl)OCO3)c(=O)n2n1CC[C@H]1/C(=N\OC[C@@H](O)COCc3ccco3)[C@H]3O[C@@H]3[C@@H](O)[C@@H]12	-8%[10 µM]	/	/	/	-11%[10 µM]
CC(=O)c1nc(N2C(=O)CC(Cc3cccc(C)c3)C2=O)sc1C (stereo unspecified)	-9%	12%	0	0	30%
Cc1ccc(C2CC(c3cccs3)=NN2C(=O)CCl)cc1 (stereo unspecified)	?	0%	-4	-4	18µM*
CCNC(=S)N=Nc1c(O)[nH]c2ccc([N+](=O)[O-])cc12	11µM*	0%	-5	1	2µM*
COc1ccc(NS(=O)(=O)c2ccc3c(c2)OCCO3)cc1OC	7.1µM*	-13%	7	1	?
O=C(CC(Nc1ccccc1Cl)C(=O)O)c1ccccc1 (stereo unspecified)	27%[10 µM]	/	9	-4	7.1µM*
CCOC(=O)C(C(=O)N(C)C)c1ncc(C(F)(F)F)cc1Cl (stereo unspecified)	-3%	-2%	?	2	-1%
CCOc1ccc(-c2cc(C(=O)N3CCC(C)CC3)c3ccccc3n2)cc1	/	0%	/	/	/
CC(C)[C@H](CO)N(Cc1cccc(F)c1)c1nc(Nc2cccc(Cl)c2)c2ncn(C(C)C)c2n1	-23%	?	-11	?	5%
SMILES	VP16 counter	uPA generation	TRPV1 PAM	TRPV1 ag	RORgamma inh
Cc1cccc(C(=O)NNC(=S)NC(=O)c2ccccc2)c1	/	-4%	/	/	/
C=CCOc1c(Br)cc(/C=N/NC(=O)Cc2ccc(C(F)(F)F)cc2[N+](=O)[O-])cc1OC	18µM*	-4%	-6	-2	?
CCOc1cccc(C(=O)NC(=S)Nc2ccc(N3CCCC3)cc2)c1	6.3µM*	6%	-6	5	2.2µM*
N=c1oc2c3c4c(cc2cc1C(=O)Nc1ccccc1)CCCN4CCC3	14%	0%	11	84*	?
COCCCNC(=O)c1cc2cc(Br)ccc2oc1=O	-1%	0%	-8	-1	11%
S=C(NCc1ccccc1)N1CCn2cccc2C1c1ccncc1 (stereo unspecified)	0%	-4%	7	19	4µM*
COc1ccccc1NC(=S)N(Cc1ccccc1)Cc1ccccn1	?	-6%	-9	23	11µM*
CC(C)=CCC/C(C)=C/C=C/C1=CC2(C)CC1(C)C(/C=C(\C)CCC=C(C)C)CC2=O (stereo unspecified)	-5%[10 µM]	/	/	/	-2%[10 µM]
CCOc1ccccc1OCCCC(=O)NNC(=O)c1ccc(F)cc1	/	3%	/	/	/
